These results are taken from PubChem BioAssay AID1508600 (Functional Genomics Laboratory (NCATS/FGL), 2020).

Out of some 53,000 sequences screened, about 3,700 (7%) were called active. This is one part of a sample in which actives are shown more often than they occur.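 The calls were made as follows: active = gene knockdowns whose robust z-score for IL-1 alpha signal is at least 2 or at most -2, so actives lie on both sides; inactive = the rest.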

A short description of the experiment: Components of the Cytosolic LPS Sensing Pathway: Gene Identification via Genome-wide siRNA Screen.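 Also: robust z of the log signal after scaling to non-targeting control siRNA wells of the plate.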 The conditions noted are these: RAW264.7 macrophages, IL-1a HTRF, actives lie on both sides, screened at 100 nM (by protocol), cells primed 5 h with Pam3CSK4 first. The essentials: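 Cells (RAW264.7, 1×10^4 per well) were transfected with siRNA at 100 nM and cultured 48h at 37 degrees C. Pam3CSK4 was added for 5 hours; LipidA transfection followed for 24 hour. IL-1a was then measured by HTRF.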
Background: TR-FRET usually uses a lanthanide donor and a delayed reading to cut background.
As for GGACGAUAGGACCCAAAGGTT against Sh3tc1, the z-score was 0.668 (inactive).

Regarding CCUAAACUACAGGAAUUUATT against D830014E11Rik, the z-score was -0.0293 (inactive).

In the case of GGGCUGAGGAGAAAAUGCATT against Meg3, the z-score was -2.37 (active).

GGUCAUCAGUGAGCUGAAUTT against Rplp2: the z-score is 0.125 (inactive).

As for GCCAAUCUGAACUUGUGUUTT against Plet1, the z-score is -0.931 (inactive).

Turning to GGAAGAAACAUGUAUCAUGTT against Tff1, the z-score was 0.556 (inactive).

With GGACUGAAAUGUCUUAGACTT against Selenow, the z-score was -1.21 (inactive).

Consider GGCACUCUCAGCUUUUGACTT against Olfr2, for which the z-score is -2.43 (active).

Turning to GCCUGGAAUGCAGAAUCGATT against Vwa2, the z-score was -0.0276 (inactive).

As for GGAGGAUAUGAGCAAGUACTT against Isg20, the z-score was -0.476 (inactive).

For GGAGCAACUACAAACAUCUTT against Acss2, the z-score was 2.35 (active).

Turning to GGUUUGCCUAUUUUUUCUUTT against Trmt10c, the z-score is 1.9 (inactive).

Consider GGCCCAGAACAGAAAACUCTT against Clec1a, for which the z-score was -0.582 (inactive).

GGGAAACAGAAGUAUCUAUTT against Ar: the z-score was -0.708 (inactive).

As for GGACGACAACGACAUCAUGTT against Sfrp2, the z-score is 0.475 (inactive).

Regarding GGAACAUGUCUCCUGAUCUTT against Add3, the z-score is -1.07 (inactive).

With CGAUGGCUUGGUUCCAUUUTT against Tcaf3, the z-score is -0.0976 (inactive).

Consider GGCAGGACAUUCUCAAAUCTT against Praf2, for which the z-score is 2.51 (active).

For the sequence GGAUCCUGAAACAGUUCAATT against Atm, the z-score was -0.218 (inactive).

Consider CCAUGCCCACUGGAUAGAUTT against Nat14, for which the z-score was -1.21 (inactive).

On to CGGUUUCACGAAUUCCUCCTT against Scaper, for which the z-score is -2.16 (active).

GGGAGAAAUGCAAAUAUUUTT against Mbnl2: the z-score is -0.37 (inactive).

For the sequence CGUGAGCACAAAAAUAUUGTT against Fchsd2, the z-score is -0.251 (inactive).

On to GGAAUGAGGUUUGUAGACUTT against Arsg, for which the z-score is -0.765 (inactive).

As for CCAAAUGUAGCGGAACUGATT against Rsu1, the z-score is 0.195 (inactive).

Regarding GGGAAUAUGUCUUGUGAUATT against Ddo, the z-score is 0.141 (inactive).

For GGAAACAUCUUGUUGAAGATT against BC106179, the z-score was 0.361 (inactive).

Turning to GGUCCAAUUAACCUAUCUUTT against Ppip5k2, the z-score was -2.06 (active).

Consider GCAGAUGACUAUCGGAAGUTT against Usp53, for which the z-score was 2.19 (active).

As for CCGGCUUAUGCUCAACUUCTT against Bpifb1, the z-score is 0.29 (inactive).

Turning to GGGUCUCCGAAACUACUUATT against Tmem144, the z-score was 0.00626 (inactive).

Take GGAUCCAUUUUGAGGAUUUTT against Vipr1: the z-score was -0.056 (inactive).

GGUCCAUUGCUAAAGACUGTT against Tcf19: the z-score was 0.0971 (inactive).

With GGAUUGCCCUGUUGUGGUGTT against Snx17, the z-score is -0.227 (inactive).

In the case of GCACCAUGAAUGGAGAUGATT against Prl2c5, the z-score is -2.56 (active).

As to GGCAAACUUAUCUUCUUCUTT against Ahsa1, the z-score is -1.89 (inactive).

As for GGACCAGUUUGAGUAUGAGTT against Tmem11, the z-score was -1.58 (inactive).

With GGGCAAAGACAGUAUUCAATT against B530045E10Rik, the z-score is 0.4 (inactive).

As to GGUGGAUGCCUUGAAUAUGTT against 1700029P11Rik, the z-score was -2.25 (active).

Regarding GCUUGAUUUUUGACAGAGATT against Mdh1b, the z-score is 1.48 (inactive).

Turning to GCAUGAGAGGUUUCAGUAUTT against Rnf150, the z-score is 0.454 (inactive).

Regarding GGAGUCAACUUGUGAGGGUTT against Lrp8, the z-score is -0.48 (inactive).

On to GGAUUCCUGUACAUAUAUUTT against Ube4b, for which the z-score is -0.501 (inactive).

Turning to GGAAAGGAACAUAUUUGACTT against Gss, the z-score is 0.0774 (inactive).

Consider GCUUCCUUCUGCUAGAUGGTT against Oxct2a, for which the z-score was -0.409 (inactive).

As for GGUGUCAUCCCUGAAAGAGTT against Tert, the z-score was 0.0314 (inactive).

Take GUGAGACCAAGUUACAGGATT against Olfr1504: the z-score was 1.5 (inactive).

Regarding GGAAAUUUUUCGCAUGACCTT against Ddx39b, the z-score is -2.13 (active).

Regarding GGUGUUUCAUAUGGUUACUTT against Psma3, the z-score is -0.94 (inactive).

With GGCAGAGUAUGAGUUUGACTT against Camk1, the z-score is 0.699 (inactive).

GGAGGAUAAGGAUACAGUATT against Cspg5: the z-score was 2.27 (active).

As for GGCAAGGAUAAGACAGUAGTT against Hs3st3b1, the z-score was -0.354 (inactive).

With GGAGUUGGUUCUGUGUUAUTT against Tcf7l2, the z-score is -0.271 (inactive).

Take GGAAAACCAACAAAGCAAATT against Pde10a: the z-score was -0.692 (inactive).

For GGUCCAGAGGAUGAACAGATT against Crcp, the z-score was 0.551 (inactive).

In the case of GGAGCAUUCAAAUUACAUCTT against Ccni, the z-score was 4.62 (active).

For “GGGUUGUCCUGAACUUUAATT against Npr1”, the z-score was 0.236 (inactive).

For the sequence CCAUUGCAGCAUACUGUCCTT against Serpina1b, the z-score was -0.402 (inactive).

As to GUCAAAGAGUUUCAGCAUCTT against Foxl1, the z-score is 0.664 (inactive).

Turning to GGGAUUUUGUACAUUUUUGTT against Egln3, the z-score is 1.51 (inactive).

Regarding CCCUGGAUUGAGGAUCGUUTT against Mrgpra8, the z-score is -1.14 (inactive).

On to GCACAAGCGAUGGGUUAACTT against Fkbp1a, for which the z-score was -0.708 (inactive).

In the case of GGCUUUAAUGUGUCAGUACTT against Slc25a5, the z-score was -0.228 (inactive).

For GGAGUUUCAACUCUUCUUCTT against Necab2, the z-score is -0.576 (inactive).

As for GGAAAAGGAGGAGAGUUAUTT against Nkapl, the z-score is 0.153 (inactive).

Turning to GGCAGACUGCUGACAUAUGTT against Cd37, the z-score was -2.44 (active).

Take GGAGGUGCUAACCUAACAGTT against Ggh: the z-score is -1.1 (inactive).

For the sequence GGGUUGUCUUCAUCUACUUTT against Crhr1, the z-score is 3.47 (active).

As to CGUAGCUAAUCCGUAAAAGTT against 1700120K04Rik, the z-score was -1.93 (inactive).
